As usually defined, the inhibition is the relative decrease from the control value, in per cent.

Assay [1] concerns the target Sphingosine kinase 1 (Homo sapiens) (UniProt Q9NYA1). Conditions: at 1 µM.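 Also: mean SPHK1 inhibition value reported from the GSK PKIS kinase panel screen.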
The target of assay [2] is T1, Sphingosine kinase 2 (Homo sapiens) (UniProt Q9NRA0).
T1 sequence (whole entry): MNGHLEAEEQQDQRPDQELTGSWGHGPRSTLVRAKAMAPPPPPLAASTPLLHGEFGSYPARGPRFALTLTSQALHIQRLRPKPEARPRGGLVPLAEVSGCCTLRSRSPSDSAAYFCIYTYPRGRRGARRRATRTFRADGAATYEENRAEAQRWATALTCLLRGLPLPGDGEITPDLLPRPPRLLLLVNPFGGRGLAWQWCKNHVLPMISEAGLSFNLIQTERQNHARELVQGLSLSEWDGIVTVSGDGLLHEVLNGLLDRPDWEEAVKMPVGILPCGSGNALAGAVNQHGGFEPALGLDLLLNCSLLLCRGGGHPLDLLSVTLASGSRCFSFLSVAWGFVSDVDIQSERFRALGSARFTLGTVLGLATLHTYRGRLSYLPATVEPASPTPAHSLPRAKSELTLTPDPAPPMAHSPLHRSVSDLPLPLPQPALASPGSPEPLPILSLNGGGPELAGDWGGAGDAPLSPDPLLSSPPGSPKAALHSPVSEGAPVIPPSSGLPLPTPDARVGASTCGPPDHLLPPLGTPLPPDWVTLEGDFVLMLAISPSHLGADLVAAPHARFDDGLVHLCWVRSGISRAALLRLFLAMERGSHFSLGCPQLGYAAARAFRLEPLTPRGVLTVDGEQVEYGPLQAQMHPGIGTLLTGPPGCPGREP
The following applies: at 0.1 µM.

The target in assay [3] is T1, Sphingosine kinase 2 (Homo sapiens). The following applies: at 1 µM.
For assay [4], the target named is Casein kinase II subunit alpha (Homo sapiens) (UniProt P68400). Conditions: at 0.1 µM.
Sequence of Casein kinase II subunit alpha (Homo sapiens) (P68400 whole entry, looked up): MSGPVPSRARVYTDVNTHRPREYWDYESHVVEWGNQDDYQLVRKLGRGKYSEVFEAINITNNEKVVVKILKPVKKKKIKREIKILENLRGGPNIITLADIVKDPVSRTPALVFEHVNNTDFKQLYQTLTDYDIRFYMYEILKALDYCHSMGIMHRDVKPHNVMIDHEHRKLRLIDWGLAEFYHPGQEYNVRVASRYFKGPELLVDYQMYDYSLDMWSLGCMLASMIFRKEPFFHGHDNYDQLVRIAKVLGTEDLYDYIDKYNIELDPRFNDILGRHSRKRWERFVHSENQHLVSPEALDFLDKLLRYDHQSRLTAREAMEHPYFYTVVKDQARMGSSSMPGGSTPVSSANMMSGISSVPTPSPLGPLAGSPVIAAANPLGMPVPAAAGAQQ
The target is the same in assay [5]. Conditions: at 1 µM.
For assay [6], the target named is T2, Inhibitor of nuclear factor kappa-B kinase subunit alpha (Homo sapiens) (UniProt O15111).
T2 sequence (whole entry): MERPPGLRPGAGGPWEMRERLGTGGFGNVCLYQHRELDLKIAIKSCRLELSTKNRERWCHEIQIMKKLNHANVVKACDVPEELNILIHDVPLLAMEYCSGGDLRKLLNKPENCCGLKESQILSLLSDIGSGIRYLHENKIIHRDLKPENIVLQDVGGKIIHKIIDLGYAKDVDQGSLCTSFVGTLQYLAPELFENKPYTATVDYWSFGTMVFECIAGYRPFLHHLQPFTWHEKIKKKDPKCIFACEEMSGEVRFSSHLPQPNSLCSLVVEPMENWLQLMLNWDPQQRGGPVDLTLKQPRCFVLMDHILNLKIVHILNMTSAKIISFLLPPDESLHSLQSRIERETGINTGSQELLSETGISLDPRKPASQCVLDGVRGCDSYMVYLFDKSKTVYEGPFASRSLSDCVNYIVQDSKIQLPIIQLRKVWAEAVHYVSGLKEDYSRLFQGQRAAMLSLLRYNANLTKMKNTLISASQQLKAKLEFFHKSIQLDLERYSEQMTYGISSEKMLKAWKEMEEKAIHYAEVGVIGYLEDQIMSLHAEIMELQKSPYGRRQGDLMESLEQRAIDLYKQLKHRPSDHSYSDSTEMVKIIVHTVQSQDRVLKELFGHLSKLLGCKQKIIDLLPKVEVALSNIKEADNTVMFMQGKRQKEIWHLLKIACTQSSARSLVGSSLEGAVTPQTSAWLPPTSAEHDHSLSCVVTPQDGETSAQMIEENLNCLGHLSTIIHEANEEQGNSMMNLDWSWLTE
Conditions: at 0.1 µM.

Assay [7] deals with T2, Inhibitor of nuclear factor kappa-B kinase subunit alpha (Homo sapiens). The following applies: at 1 µM.
Assay [8] deals with T3, Inhibitor of nuclear factor kappa-B kinase subunit beta (Homo sapiens) (UniProt O14920).
T3 sequence (whole entry): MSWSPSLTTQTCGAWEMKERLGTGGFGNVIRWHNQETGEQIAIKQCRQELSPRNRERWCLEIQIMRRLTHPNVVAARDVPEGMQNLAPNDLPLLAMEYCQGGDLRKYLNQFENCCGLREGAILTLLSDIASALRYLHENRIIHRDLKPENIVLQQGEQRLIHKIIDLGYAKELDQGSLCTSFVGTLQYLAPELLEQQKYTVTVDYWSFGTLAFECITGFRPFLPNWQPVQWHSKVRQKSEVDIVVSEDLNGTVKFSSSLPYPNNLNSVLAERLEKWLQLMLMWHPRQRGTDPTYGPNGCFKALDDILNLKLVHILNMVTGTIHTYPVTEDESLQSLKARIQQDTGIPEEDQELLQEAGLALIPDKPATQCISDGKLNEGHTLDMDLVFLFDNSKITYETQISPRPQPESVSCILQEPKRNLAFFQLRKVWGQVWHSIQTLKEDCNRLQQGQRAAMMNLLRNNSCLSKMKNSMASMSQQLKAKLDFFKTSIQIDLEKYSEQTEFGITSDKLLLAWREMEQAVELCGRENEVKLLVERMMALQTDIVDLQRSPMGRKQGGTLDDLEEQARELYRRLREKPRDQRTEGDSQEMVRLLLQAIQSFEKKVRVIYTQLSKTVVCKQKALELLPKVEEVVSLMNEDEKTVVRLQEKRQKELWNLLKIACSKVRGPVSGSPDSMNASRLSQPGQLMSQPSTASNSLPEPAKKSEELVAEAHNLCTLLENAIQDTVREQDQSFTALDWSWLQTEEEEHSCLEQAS
The following applies: at 0.1 µM.

For assay [9], the target named is T3, Inhibitor of nuclear factor kappa-B kinase subunit beta (Homo sapiens). The following applies: at 1 µM.
The target in assay [10] is T4, Inhibitor of nuclear factor kappa-B kinase subunit epsilon (Homo sapiens) (UniProt Q14164).
T4 sequence (whole entry): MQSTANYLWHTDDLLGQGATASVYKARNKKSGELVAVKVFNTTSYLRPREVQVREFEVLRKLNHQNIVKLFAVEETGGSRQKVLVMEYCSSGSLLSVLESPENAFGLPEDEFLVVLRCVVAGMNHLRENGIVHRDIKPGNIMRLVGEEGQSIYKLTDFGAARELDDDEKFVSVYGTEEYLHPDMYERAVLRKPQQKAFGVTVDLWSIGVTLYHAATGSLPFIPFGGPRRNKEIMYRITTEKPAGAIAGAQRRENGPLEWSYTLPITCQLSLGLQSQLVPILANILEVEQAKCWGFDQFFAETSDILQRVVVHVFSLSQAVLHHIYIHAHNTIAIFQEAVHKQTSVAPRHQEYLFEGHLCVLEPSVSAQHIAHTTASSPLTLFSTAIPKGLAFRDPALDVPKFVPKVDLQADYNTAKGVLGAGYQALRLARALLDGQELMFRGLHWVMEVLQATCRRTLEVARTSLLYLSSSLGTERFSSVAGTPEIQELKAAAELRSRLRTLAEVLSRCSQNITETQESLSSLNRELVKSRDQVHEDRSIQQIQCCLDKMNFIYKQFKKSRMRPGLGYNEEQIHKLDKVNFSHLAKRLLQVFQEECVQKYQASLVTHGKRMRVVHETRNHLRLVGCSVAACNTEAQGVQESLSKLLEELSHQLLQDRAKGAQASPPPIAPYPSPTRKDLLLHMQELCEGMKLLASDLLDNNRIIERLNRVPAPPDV
The following applies: at 0.1 µM.

The target in assay [11] is T4, Inhibitor of nuclear factor kappa-B kinase subunit epsilon (Homo sapiens). Conditions: at 1 µM.
The target in assay [12] is T5, Serine/threonine-protein kinase Nek1 (Homo sapiens) (UniProt Q96PY6).
T5 sequence (whole entry): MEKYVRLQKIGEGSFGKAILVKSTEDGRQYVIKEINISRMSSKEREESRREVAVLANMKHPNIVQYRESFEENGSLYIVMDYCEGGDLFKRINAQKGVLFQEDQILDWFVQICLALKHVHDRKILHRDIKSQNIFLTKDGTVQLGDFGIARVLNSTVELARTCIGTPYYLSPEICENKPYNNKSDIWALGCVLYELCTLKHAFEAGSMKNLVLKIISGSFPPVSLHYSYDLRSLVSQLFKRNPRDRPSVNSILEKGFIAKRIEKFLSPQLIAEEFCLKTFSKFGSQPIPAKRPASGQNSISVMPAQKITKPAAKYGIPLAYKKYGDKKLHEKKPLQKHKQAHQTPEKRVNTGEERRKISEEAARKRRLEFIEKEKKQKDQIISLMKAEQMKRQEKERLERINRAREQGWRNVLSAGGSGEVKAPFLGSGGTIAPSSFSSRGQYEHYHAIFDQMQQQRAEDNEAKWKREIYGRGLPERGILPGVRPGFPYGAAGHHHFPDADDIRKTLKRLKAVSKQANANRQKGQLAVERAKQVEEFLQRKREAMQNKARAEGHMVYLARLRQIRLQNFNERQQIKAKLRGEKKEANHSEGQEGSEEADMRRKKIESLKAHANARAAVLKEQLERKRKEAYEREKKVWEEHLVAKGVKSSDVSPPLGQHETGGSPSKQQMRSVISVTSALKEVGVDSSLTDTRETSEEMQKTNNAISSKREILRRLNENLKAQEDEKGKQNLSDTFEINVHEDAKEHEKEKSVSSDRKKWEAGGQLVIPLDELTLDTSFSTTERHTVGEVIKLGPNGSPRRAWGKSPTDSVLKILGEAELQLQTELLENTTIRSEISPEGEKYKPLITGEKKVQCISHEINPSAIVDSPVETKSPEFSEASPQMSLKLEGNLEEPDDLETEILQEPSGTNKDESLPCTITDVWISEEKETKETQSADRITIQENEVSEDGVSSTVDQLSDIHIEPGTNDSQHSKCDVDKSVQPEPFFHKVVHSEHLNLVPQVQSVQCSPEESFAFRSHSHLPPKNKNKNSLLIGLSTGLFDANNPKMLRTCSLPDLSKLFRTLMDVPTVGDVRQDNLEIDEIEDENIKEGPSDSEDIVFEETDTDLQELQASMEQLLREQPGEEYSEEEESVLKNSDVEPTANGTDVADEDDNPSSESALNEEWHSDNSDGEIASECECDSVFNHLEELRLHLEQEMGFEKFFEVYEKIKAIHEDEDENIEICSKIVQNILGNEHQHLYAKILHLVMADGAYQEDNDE
Conditions: at 0.1 µM.

The target in assay [13] is T5, Serine/threonine-protein kinase Nek1 (Homo sapiens). The following applies: at 1 µM.
Assay [14] has as its target T6, Serine/threonine-protein kinase Nek2 (Homo sapiens) (UniProt P51955).
T6 sequence (whole entry): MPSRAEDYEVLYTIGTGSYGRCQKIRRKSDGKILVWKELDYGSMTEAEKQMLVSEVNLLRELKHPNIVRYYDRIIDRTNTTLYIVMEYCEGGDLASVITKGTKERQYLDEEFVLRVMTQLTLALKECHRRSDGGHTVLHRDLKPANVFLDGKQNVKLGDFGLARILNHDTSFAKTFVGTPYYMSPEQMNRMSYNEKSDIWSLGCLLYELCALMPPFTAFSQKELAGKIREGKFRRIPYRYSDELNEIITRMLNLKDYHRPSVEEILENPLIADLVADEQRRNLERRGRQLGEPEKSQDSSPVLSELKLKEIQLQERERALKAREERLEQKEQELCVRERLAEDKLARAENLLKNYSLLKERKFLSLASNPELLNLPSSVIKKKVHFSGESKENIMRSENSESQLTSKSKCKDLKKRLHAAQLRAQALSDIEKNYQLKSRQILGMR
Conditions: at 0.1 µM.

For assay [15], the target named is T6, Serine/threonine-protein kinase Nek2 (Homo sapiens). The following applies: at 1 µM.
The target of assay [16] is Serine/threonine-protein kinase Nek6 (Homo sapiens) (UniProt Q9HC98). Conditions: at 0.1 µM.
Sequence of Serine/threonine-protein kinase Nek6 (Homo sapiens) (Q9HC98 whole entry): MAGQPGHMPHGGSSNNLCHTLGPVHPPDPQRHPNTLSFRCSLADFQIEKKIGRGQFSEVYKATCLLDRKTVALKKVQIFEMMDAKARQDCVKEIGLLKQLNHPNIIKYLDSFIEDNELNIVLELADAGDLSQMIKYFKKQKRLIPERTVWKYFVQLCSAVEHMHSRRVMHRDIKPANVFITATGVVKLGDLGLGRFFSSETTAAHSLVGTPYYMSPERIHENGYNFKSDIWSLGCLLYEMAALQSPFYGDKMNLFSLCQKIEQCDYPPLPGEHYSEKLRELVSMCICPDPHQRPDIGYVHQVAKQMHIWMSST
Assay [17] shares this target. The following applies: at 1 µM.
For assay [18], the target named is Serine/threonine-protein kinase Nek7 (Homo sapiens) (UniProt Q8TDX7). The following applies: at 0.1 µM.
Sequence of Serine/threonine-protein kinase Nek7 (Homo sapiens) (Q8TDX7 whole entry, looked up): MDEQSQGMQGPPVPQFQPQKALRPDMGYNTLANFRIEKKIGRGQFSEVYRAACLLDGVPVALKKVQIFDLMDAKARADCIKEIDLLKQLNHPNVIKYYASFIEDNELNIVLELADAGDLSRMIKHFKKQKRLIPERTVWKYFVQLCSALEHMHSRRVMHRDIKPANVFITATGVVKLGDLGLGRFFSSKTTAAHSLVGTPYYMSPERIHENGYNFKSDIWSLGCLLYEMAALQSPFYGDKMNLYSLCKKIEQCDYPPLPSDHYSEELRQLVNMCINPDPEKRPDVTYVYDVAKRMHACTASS
Assay [19] shares this target. The following applies: at 1 µM.
Assay [20] has as its target T7, Serine/threonine-protein kinase Nek9 (Homo sapiens) (UniProt Q8TD19).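 Also: reported value is the mean percent inhibition of NEK9.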
T7 sequence (whole entry): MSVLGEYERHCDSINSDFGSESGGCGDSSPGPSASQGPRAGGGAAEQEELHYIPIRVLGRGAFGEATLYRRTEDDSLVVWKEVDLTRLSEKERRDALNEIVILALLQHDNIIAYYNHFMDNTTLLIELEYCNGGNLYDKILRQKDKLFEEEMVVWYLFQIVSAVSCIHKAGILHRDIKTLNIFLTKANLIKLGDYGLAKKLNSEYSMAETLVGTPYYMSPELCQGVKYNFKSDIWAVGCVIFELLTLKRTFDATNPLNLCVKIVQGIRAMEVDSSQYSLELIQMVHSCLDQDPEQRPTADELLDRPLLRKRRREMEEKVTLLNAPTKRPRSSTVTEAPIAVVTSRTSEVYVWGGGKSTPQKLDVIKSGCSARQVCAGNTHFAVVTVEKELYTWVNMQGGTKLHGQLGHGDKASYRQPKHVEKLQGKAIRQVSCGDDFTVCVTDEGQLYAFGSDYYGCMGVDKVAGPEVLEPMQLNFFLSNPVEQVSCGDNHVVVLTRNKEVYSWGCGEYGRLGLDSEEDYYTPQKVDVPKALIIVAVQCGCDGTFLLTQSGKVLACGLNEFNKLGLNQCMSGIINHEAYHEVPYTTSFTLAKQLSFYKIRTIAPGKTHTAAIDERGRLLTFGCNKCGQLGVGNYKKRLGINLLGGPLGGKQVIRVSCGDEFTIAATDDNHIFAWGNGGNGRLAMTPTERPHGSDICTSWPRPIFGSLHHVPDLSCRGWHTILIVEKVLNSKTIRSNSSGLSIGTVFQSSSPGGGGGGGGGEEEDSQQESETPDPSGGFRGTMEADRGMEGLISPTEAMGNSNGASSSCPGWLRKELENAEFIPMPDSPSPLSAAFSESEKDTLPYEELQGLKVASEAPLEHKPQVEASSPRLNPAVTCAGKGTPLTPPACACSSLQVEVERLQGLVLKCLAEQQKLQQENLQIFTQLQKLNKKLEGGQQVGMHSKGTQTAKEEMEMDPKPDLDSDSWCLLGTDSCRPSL
The following applies: at 0.1 µM.

Sequence of Sphingosine kinase 1 (Homo sapiens) (Q9NYA1 whole entry): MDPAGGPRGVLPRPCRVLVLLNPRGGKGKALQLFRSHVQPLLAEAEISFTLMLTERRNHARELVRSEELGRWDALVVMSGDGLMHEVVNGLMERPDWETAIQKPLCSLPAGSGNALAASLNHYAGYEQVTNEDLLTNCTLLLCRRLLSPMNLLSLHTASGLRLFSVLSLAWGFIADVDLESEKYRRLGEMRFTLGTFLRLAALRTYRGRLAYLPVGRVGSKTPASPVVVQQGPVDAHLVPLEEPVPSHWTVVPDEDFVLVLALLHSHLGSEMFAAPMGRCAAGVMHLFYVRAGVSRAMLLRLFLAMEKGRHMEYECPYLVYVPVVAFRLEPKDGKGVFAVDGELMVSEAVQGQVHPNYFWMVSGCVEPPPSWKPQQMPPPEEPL

`CCN1CCC(CC(=O)Nc2n[nH]c3nnc(-c4cccc(F)c4F)cc23)CC1`: the inhibition in [1] was 1.84%; in assay [2], -1.05%; in assay [3] it was 0%; in assay [4], 5.23%; in assay [5], 2.82%; in assay [6] it was 4.71%. In addition, the inhibition worked out at 0.12% in assay [7]; 5.28% in assay [8]; 3.6% in [9]; 4.71% in [10]; 4.56% in assay [11]; 1.55% in assay [12]. Further, the inhibition is 1.21% in [13]; 2.78% in [14]; 1.49% in assay [15]; 2.04% in assay [16]; 2.93% in [17]; 2.55% in [18]. Besides, the inhibition in assay [19] was 1.27%; in assay [20], 0.14%.

For the origin of these results see ChEMBL document CHEMBL1961873, “Compounds: GSK PKIS; Assays: Nanosyn kinase panel” (2012).
